Assay results published in PubChem BioAssay AID1508601 (ICCB-Longwood Screening Facility, Harvard Medical School, 2020).
The whole screen tested about 5,700 compounds, of which about 85 (1%) were called active. Cut-off read from the data, not from the text of the source: active = p53-positive nuclei above about 36% (passing the limit was not always enough); inactive = the rest. The full list was thinned out, with actives kept by preference.

Key:
[1] = p53 stabilisation in HPV-positive human cells, imaging, p53-positive nuclei imaging, 24 h, 48 h (AID 1508601); conditions: 24/48 h
[2] = target: Cellular tumor antigen p53 (Homo sapiens) (UniProt P04637); experiment: as above; conditions: 24/48 h, stronger effect = higher value
[3] = measured here: cell number at 24 h, Library stock concentration: 3.33 mM
[4] = measured here: cell number at 24 h, Library stock concentration: 10 mM
[5] = measured here: cell number at 48 h, Library stock concentration: 3.33 mM
[6] = measured here: cell number at 48 h, Library stock concentration: 10 mM
[7] = Library stock concentration: 3.33 mM
[8] = Library stock concentration: 10 mM
[9] = measured here: p53 positive nuclei at 24 h, Library stock concentration: 3.33 mM
[10] = measured here: p53 positive nuclei at 24 h, Library stock concentration: 10 mM

Chain of Cellular tumor antigen p53 (Homo sapiens) (P04637 whole entry, looked up): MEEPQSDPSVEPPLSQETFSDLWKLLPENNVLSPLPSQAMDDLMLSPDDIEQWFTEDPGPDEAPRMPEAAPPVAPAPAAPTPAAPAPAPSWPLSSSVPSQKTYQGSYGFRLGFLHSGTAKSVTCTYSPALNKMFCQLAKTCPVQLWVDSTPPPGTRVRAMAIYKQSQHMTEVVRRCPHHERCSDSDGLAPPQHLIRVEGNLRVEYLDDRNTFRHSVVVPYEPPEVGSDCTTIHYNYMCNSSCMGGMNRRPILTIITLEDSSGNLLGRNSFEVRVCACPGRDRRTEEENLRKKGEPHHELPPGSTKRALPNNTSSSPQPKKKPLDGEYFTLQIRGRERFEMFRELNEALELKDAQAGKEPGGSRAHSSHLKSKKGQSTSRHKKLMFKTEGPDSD

Which nuclei count, normalised ([1]; measured here: cell number at 24 h, Library stock concentration: 80 uM) does the source give for `CC(C)N(CCCNC(=O)Nc1ccc(C(C)(C)C)cc1)CC1OC(n2cc(Br)c3c(N)ncnc32)C(O)C1O` (configuration not stated) here?
The nuclei count, normalised was 105%.

What about the nuclei count, normalised ([1]; measured here: cell number at 24 h, Library stock concentration: 400 uM) of the same compound?
Its nuclei count, normalised is 101%.

What about the nuclei count, normalised ([1]; measured here: cell number at 24 h, Library stock concentration: 2 mM) of the same compound?
The nuclei count, normalised was 103%.

And the nuclei count, normalised [1, 3]?
Its nuclei count, normalised is 115%.

And the nuclei count, normalised [1, 4]?
Its nuclei count, normalised is 101%.

And the nuclei count, normalised ([1]; measured here: cell number at 48 h, Library stock concentration: 80 uM)?
The nuclei count, normalised was 98.8%.

What about the nuclei count, normalised ([1]; measured here: cell number at 48 h, Library stock concentration: 400 uM) of the same compound?
The nuclei count, normalised was 96.7%.

What about the nuclei count, normalised ([1]; measured here: cell number at 48 h, Library stock concentration: 2 mM) of the same compound?
Its nuclei count, normalised is 94.7%.

And the nuclei count, normalised [1, 5]?
Its nuclei count, normalised is 110%.

And the nuclei count, normalised [1, 6]?
Its nuclei count, normalised is 99.9%.

What about the p53-positive nuclei, normalised ([2]; Library stock concentration: 80 uM) of the same compound?
The p53-positive nuclei, normalised was -0.0631% (inactive).

And the p53-positive nuclei, normalised ([2]; Library stock concentration: 400 uM)?
Its p53-positive nuclei, normalised is 0.111% (inactive).

And the p53-positive nuclei, normalised ([2]; Library stock concentration: 2 mM)?
Its p53-positive nuclei, normalised is 0.291% (inactive).

What about the p53-positive nuclei, normalised [2, 7] of the same compound?
The p53-positive nuclei, normalised was -0.109% (inactive).

And the p53-positive nuclei, normalised [2, 8]?
The p53-positive nuclei, normalised was 0.13% (inactive).

What about the p53-positive nuclei, normalised ([2]; measured here: p53 positive nuclei at 24 h, Library stock concentration: 80 uM) of the same compound?
Its p53-positive nuclei, normalised is -0.167%.

What about the p53-positive nuclei, normalised ([2]; measured here: p53 positive nuclei at 24 h, Library stock concentration: 400 uM) of the same compound?
The p53-positive nuclei, normalised was 0.0144%.

What about the p53-positive nuclei, normalised ([2]; measured here: p53 positive nuclei at 24 h, Library stock concentration: 2 mM) of the same compound?
Its p53-positive nuclei, normalised is -0.162%.

And the p53-positive nuclei, normalised [2, 9]?
The p53-positive nuclei, normalised was -0.283%.

What about the p53-positive nuclei, normalised [2, 10] of the same compound?
Its p53-positive nuclei, normalised is -0.163%.

For `CCCC1CC(C(=O)NC(C(C)O)[C@@H]2OC(SC)C(O)C(O)C2O)N(C)C1` (some centres not stated), which nuclei count, normalised [1, 3] is on record?
The nuclei count, normalised was 101%.

What about the nuclei count, normalised [1, 5] of the same compound?
Its nuclei count, normalised is 102%.

And the p53-positive nuclei, normalised [2, 7]?
Its p53-positive nuclei, normalised is -0.245% (inactive).

And the p53-positive nuclei, normalised [2, 9]?
Its p53-positive nuclei, normalised is -0.267%.

Which nuclei count, normalised ([1]; measured here: cell number at 24 h, Library stock concentration: 500 nM) does the source give for `N#CSc1cc(SC#N)c(N)nc1N` here?
The nuclei count, normalised was 108%.

And the nuclei count, normalised ([1]; measured here: cell number at 24 h, Library stock concentration: 1.5 uM)?
The nuclei count, normalised was 116%.

And the nuclei count, normalised ([1]; measured here: cell number at 24 h, Library stock concentration: 4.6 uM)?
The nuclei count, normalised was 121%.

What about the nuclei count, normalised ([1]; measured here: cell number at 24 h, Library stock concentration: 13.7 uM) of the same compound?
Its nuclei count, normalised is 119%.

What about the nuclei count, normalised ([1]; measured here: cell number at 24 h, Library stock concentration: 41 uM) of the same compound?
The nuclei count, normalised was 107%.

What about the nuclei count, normalised ([1]; measured here: cell number at 24 h, Library stock concentration: 123 uM) of the same compound?
Its nuclei count, normalised is 114%.

What about the nuclei count, normalised ([1]; measured here: cell number at 24 h, Library stock concentration: 370 uM) of the same compound?
Its nuclei count, normalised is 114%.

What about the nuclei count, normalised ([1]; measured here: cell number at 24 h, Library stock concentration: 1.111 mM) of the same compound?
Its nuclei count, normalised is 107%.

What about the nuclei count, normalised [1, 3] of the same compound?
Its nuclei count, normalised is 97.4%.

And the nuclei count, normalised ([1]; measured here: cell number at 24 h, Library stock concentration: 3.333 mM)?
The nuclei count, normalised was 84.8%.

And the nuclei count, normalised [1, 4]?
The nuclei count, normalised was 45.2%.

What about the nuclei count, normalised ([1]; measured here: cell number at 48 h, Library stock concentration: 500 nM) of the same compound?
Its nuclei count, normalised is 108%.

And the nuclei count, normalised ([1]; measured here: cell number at 48 h, Library stock concentration: 1.5 uM)?
The nuclei count, normalised was 111%.

And the nuclei count, normalised ([1]; measured here: cell number at 48 h, Library stock concentration: 4.6 uM)?
Its nuclei count, normalised is 118%.

And the nuclei count, normalised ([1]; measured here: cell number at 48 h, Library stock concentration: 13.7 uM)?
The nuclei count, normalised was 113%.

What about the nuclei count, normalised ([1]; measured here: cell number at 48 h, Library stock concentration: 41 uM) of the same compound?
Its nuclei count, normalised is 108%.

And the nuclei count, normalised ([1]; measured here: cell number at 48 h, Library stock concentration: 123 uM)?
The nuclei count, normalised was 113%.

And the nuclei count, normalised ([1]; measured here: cell number at 48 h, Library stock concentration: 370 uM)?
The nuclei count, normalised was 74.3%.

And the nuclei count, normalised ([1]; measured here: cell number at 48 h, Library stock concentration: 1.111 mM)?
Its nuclei count, normalised is 74.4%.

What about the nuclei count, normalised [1, 5] of the same compound?
Its nuclei count, normalised is 103%.

What about the nuclei count, normalised ([1]; measured here: cell number at 48 h, Library stock concentration: 3.333 mM) of the same compound?
Its nuclei count, normalised is 62.1%.

And the nuclei count, normalised [1, 6]?
The nuclei count, normalised was 21.8%.

What about the p53-positive nuclei, normalised ([2]; Library stock concentration: 500 nM) of the same compound?
Its p53-positive nuclei, normalised is 0.137% (inactive).

And the p53-positive nuclei, normalised ([2]; Library stock concentration: 1.5 uM)?
Its p53-positive nuclei, normalised is -0.0213% (inactive).

What about the p53-positive nuclei, normalised ([2]; Library stock concentration: 4.6 uM) of the same compound?
The p53-positive nuclei, normalised was -0.102% (inactive).

What about the p53-positive nuclei, normalised ([2]; Library stock concentration: 13.7 uM) of the same compound?
Its p53-positive nuclei, normalised is 0.047% (inactive).

What about the p53-positive nuclei, normalised ([2]; Library stock concentration: 41 uM) of the same compound?
Its p53-positive nuclei, normalised is 0.227% (inactive).

What about the p53-positive nuclei, normalised ([2]; Library stock concentration: 123 uM) of the same compound?
Its p53-positive nuclei, normalised is -0.098% (inactive).

And the p53-positive nuclei, normalised ([2]; Library stock concentration: 370 uM)?
The p53-positive nuclei, normalised was 0.164% (inactive).

And the p53-positive nuclei, normalised ([2]; Library stock concentration: 1.111 mM)?
Its p53-positive nuclei, normalised is 0.121% (inactive).

What about the p53-positive nuclei, normalised [2, 7] of the same compound?
Its p53-positive nuclei, normalised is 0.00985% (inactive).

And the p53-positive nuclei, normalised ([2]; Library stock concentration: 3.333 mM)?
Its p53-positive nuclei, normalised is 0.39% (inactive).

And the p53-positive nuclei, normalised [2, 8]?
Its p53-positive nuclei, normalised is 46.6% (active).

What about the p53-positive nuclei, normalised ([2]; measured here: p53 positive nuclei at 24 h, Library stock concentration: 500 nM) of the same compound?
The p53-positive nuclei, normalised was 0.00877%.

What about the p53-positive nuclei, normalised ([2]; measured here: p53 positive nuclei at 24 h, Library stock concentration: 1.5 uM) of the same compound?
The p53-positive nuclei, normalised was -0.00152%.

What about the p53-positive nuclei, normalised ([2]; measured here: p53 positive nuclei at 24 h, Library stock concentration: 4.6 uM) of the same compound?
The p53-positive nuclei, normalised was 0.0386%.

And the p53-positive nuclei, normalised ([2]; measured here: p53 positive nuclei at 24 h, Library stock concentration: 13.7 uM)?
Its p53-positive nuclei, normalised is -0.00721%.

And the p53-positive nuclei, normalised ([2]; measured here: p53 positive nuclei at 24 h, Library stock concentration: 41 uM)?
The p53-positive nuclei, normalised was 0.497%.

And the p53-positive nuclei, normalised ([2]; measured here: p53 positive nuclei at 24 h, Library stock concentration: 123 uM)?
Its p53-positive nuclei, normalised is 0.0549%.

What about the p53-positive nuclei, normalised ([2]; measured here: p53 positive nuclei at 24 h, Library stock concentration: 370 uM) of the same compound?
Its p53-positive nuclei, normalised is -0.0579%.

And the p53-positive nuclei, normalised ([2]; measured here: p53 positive nuclei at 24 h, Library stock concentration: 1.111 mM)?
The p53-positive nuclei, normalised was 0.00745%.

And the p53-positive nuclei, normalised [2, 9]?
Its p53-positive nuclei, normalised is -0.237%.

And the p53-positive nuclei, normalised ([2]; measured here: p53 positive nuclei at 24 h, Library stock concentration: 3.333 mM)?
The p53-positive nuclei, normalised was 0.112%.

And the p53-positive nuclei, normalised [2, 10]?
The p53-positive nuclei, normalised was 76.7%.

For `CC/C=C\C/C=C\C/C=C\C/C=C\C/C=C\CCCCCC(=O)O`, which nuclei count, normalised ([1]; measured here: cell number at 24 h, concentration not given here) is on record?
Its nuclei count, normalised is 100%.

And the nuclei count, normalised ([1]; measured here: cell number at 48 h, concentration not given here)?
Its nuclei count, normalised is 102%.

What about the p53-positive nuclei, normalised ([2]; concentration not given here) of the same compound?
The p53-positive nuclei, normalised was 0.209% (inactive).

And the p53-positive nuclei, normalised ([2]; measured here: p53 positive nuclei at 24 h, concentration not given here)?
Its p53-positive nuclei, normalised is -0.0279%.
